Measured values: PubChem BioAssay
Activity calls are given as the source filed them.

Key:
[1] = optical density shifts of acrAB sulA E. coli – strain DRC41, OD650, 48 h, E. coli filamentation inducer project, primary screen (AID 1152); conditions: higher = more signal, called active from +8 up or from −8 down;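 note: E. coli MC1000 strain DRC41 lacking acrAB efflux pump and sulA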
[2] = probe aLefty1 binding on compound microarray – biochemical, small-molecule microarray, 635/667 nm fluorescence, primary screen (AID 1153); conditions: higher = more signal;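 note: score merges spot fluorescence with signal-to-noise ratio from the scanned slide images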
[3] = plasmodial surface anion channel blockers, osmotic lysis – cell-based, P. falciparum Indochina, OD700, 1 h, primary screen (AID 1154); conditions: P. falciparum Indochina infected RBC osmotic lysis, higher = more signal, called active from +8 up or from −8 down
[4] = plasmodial surface anion channel blockers, osmotic lysis – cell-based, P. falciparum Indochina, OD700, 2 h, primary screen (AID 1155);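 note: lysis reports solute entry through the parasite surface anion channel PSAC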; conditions: P. falciparum Indochina infected erythrocytes, higher = more signal, called active from +8 up or from −8 down
[5] = changes in parasitized red cell lysis, either direction – P. falciparum Indochina, OD700, 3 h, PSAC antagonist project, primary screen (AID 1156); conditions: P. falciparum-infected erythrocytes, osmotic lysis, higher = more signal, called active from +8 up or from −8 down
[6] = plasmodial surface anion channel blockers, osmotic lysis – cell-based, P. falciparum Indochina, OD700, 18 h, primary screen (AID 1157); conditions: P. falciparum Indochina infected erythrocytes, osmotic lysis OD700, 18 h; higher = more signal, called active from +8 up or from −8 down
[7] = S6 kinase pathway phospho-S6 level changes – cell-based, A549, cytoblot, luminescence, serum-stimulated, primary screen (AID 1158); conditions: 5 h, higher = more signal;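 note: serum-stimulated A549 lung adenocarcinoma cells; signal is phosphorylated S6 detected by cytoblot immunostaining with HRP secondary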
[8] = biological target: NADPH oxidase 2 (Homo sapiens) (UniProt P04839); test: compounds shifting NOX2 Amplex Red fluorescence – cell-based, HEK293-NOX2, PMA-stimulated, NOX inhibitor project, primary screen (AID 1159); conditions: 45 min, higher = more signal, called active from +8 up or from −8 down; note: test concentration not given here
[9] = biological target: NADPH oxidase 4 (Homo sapiens) (UniProt Q9NPH5); test: compounds shifting NOX4 Amplex Red fluorescence – cell-based, HEK293-NOX4, tetracycline-induced, NOX inhibitor project, primary screen (AID 1160); conditions: HEK293-NOX4, Amplex Red H2O2 fluorescence, 45 min; higher = more signal, called active from +8 up or from −8 down
[10] = biological target: NADPH oxidase 5 (Homo sapiens) (UniProt Q96PH1); test: compounds shifting NOX5 Amplex Red fluorescence – cell-based, HEK293-NOX5, NOX inhibitor project, primary screen (AID 1161); conditions: HEK293-NOX5, ionomycin, 45 min, higher = more signal
[11] = compound effects on lung adenocarcinoma cell viability – A549, calcein-AM fluorescence, 48 h, basal, profiling panel (AID 1162); conditions: higher = more signal; note: test concentration not given here
[12] = compound effects on differentiated 3T3-L1 adipocyte viability – cell-based, 3T3-L1 adipocytes, calcein-AM fluorescence, 48 h, basal, profiling panel (AID 1163); conditions: 3T3-L1 adipocytes viability, higher = more signal; note: test concentration not given here
[13] = compound effects on hepatocellular carcinoma cell viability – HepG2, calcein-AM fluorescence, 48 h, basal, profiling panel (AID 1164); conditions: higher = more signal; note: test concentration not given here
[14] = compound effects on multiple myeloma cell viability – MM1S, calcein-AM fluorescence, 48 h, basal, profiling panel (AID 1165); conditions: higher = more signal; note: test concentration not given here
[15] = calcein-AM signal in unstimulated myeloma cells – cell-based, calcein-AM fluorescence, 48 h, PK04 Diversity Set, profiling panel (AID 1166); conditions: RPMI8226 myeloma viability, higher = more signal;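 note: cells grown under basal conditions without added stimulus; test concentration not given here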
[16] = JC-1 mitochondrial signal, unstimulated HepG2 cells – cell-based, JC-1 fluorescence, 24 h, 100 nL compound, profiling panel (AID 1167); conditions: HepG2 mitochondrial potential, higher = more signal; note: test concentration not given here
[17] = JC-1 mitochondrial signal, unstimulated adipocytes – cell-based, JC-1 fluorescence, 3T3-L1 adipocytes, 24 h, 100 nL compound, profiling panel (AID 1168); conditions: JC-1 mitochondrial fluorescence, higher = more signal, called active from +8 up or from −8 down; note: test concentration not given here
[18] = JC-1 mitochondrial signal, unstimulated myeloma cells – cell-based, JC-1 fluorescence, RPMI8226, 24 h, 100 nL compound, profiling panel (AID 1169); conditions: JC-1 mitochondrial potential fluorescence, higher = more signal; note: test concentration not given here
[19] = JC-1 mitochondrial signal, unstimulated MM1S myeloma – cell-based, JC-1 fluorescence, 24 h, 100 nL compound, profiling panel (AID 1170); conditions: MM1S mitochondrial potential, higher = more signal; note: test concentration not given here
[20] = resazurin metabolic signal in A549 cells – cell-based, resazurin fluorescence, 24 h, PK04 Diversity Set, profiling panel (AID 1171); conditions: A549 viability, higher = more signal, called active from +8 up or from −8 down; note: test concentration not given here

NADPH oxidase 2 (Homo sapiens), sequence (P04839 whole entry, looked up): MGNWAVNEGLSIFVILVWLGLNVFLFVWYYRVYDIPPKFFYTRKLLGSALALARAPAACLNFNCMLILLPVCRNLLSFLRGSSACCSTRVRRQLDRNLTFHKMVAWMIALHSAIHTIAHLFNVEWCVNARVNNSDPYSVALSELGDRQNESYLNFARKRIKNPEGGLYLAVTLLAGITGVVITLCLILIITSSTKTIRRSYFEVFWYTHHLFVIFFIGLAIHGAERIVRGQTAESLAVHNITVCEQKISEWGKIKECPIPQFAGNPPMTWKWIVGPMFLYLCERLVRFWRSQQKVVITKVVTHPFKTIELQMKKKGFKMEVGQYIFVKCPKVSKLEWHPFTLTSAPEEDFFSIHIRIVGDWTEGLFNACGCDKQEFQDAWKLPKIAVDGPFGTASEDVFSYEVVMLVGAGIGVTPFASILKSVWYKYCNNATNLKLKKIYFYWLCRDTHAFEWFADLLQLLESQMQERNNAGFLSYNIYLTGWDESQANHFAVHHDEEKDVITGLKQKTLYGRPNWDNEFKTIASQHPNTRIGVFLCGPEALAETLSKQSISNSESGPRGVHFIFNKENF
NADPH oxidase 5 (Homo sapiens), sequence (Q96PH1 whole entry, looked up): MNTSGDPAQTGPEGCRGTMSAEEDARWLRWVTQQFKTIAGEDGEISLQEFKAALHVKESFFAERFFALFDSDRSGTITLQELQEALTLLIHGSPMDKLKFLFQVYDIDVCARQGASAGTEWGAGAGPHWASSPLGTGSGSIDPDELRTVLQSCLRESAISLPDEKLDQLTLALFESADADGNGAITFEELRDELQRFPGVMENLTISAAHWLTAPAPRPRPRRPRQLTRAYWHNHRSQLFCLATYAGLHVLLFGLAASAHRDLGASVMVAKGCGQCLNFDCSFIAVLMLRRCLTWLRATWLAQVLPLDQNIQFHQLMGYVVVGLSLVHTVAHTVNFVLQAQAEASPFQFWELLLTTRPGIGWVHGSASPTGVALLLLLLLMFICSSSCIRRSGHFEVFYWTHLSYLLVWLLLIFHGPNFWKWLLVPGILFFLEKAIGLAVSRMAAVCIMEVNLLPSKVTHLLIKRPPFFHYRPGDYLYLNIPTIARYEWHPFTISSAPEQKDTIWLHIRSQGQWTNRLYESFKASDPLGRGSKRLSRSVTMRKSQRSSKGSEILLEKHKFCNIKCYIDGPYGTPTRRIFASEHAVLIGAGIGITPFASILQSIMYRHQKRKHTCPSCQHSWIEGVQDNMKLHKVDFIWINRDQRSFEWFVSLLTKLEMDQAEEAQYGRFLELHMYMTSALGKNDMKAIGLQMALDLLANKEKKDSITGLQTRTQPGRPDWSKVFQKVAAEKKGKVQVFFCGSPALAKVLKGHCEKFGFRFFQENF
NADPH oxidase 4 (Homo sapiens), sequence (Q9NPH5 whole entry, looked up): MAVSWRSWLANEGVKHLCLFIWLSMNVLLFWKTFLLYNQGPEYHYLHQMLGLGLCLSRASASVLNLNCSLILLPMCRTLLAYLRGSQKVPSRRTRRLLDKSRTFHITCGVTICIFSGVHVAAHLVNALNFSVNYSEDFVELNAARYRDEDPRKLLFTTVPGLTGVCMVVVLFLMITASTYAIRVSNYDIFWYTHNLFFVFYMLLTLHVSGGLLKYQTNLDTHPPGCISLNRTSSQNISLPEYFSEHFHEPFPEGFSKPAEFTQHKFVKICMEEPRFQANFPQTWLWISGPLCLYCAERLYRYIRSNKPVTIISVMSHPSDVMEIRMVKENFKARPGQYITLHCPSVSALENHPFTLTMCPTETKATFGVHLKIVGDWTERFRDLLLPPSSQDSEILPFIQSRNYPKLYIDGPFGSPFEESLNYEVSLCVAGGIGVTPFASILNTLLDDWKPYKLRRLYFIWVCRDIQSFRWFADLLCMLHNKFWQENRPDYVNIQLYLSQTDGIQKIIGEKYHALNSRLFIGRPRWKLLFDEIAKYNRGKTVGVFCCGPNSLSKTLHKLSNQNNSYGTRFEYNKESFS

| Compound | z-score [1] | composite z-score [2] | z-score [3] | z-score [4] | z-score [5] | z-score [6] | z-score [7] | z-score [8] | z-score [9] | z-score [10] | z-score [11] | z-score [12] | z-score [13] | z-score [14] | z-score [15] | z-score [16] | z-score [17] | z-score [18] | z-score [19] | z-score [20] |
| --- | --- | --- | --- | --- | --- | --- | --- | --- | --- | --- | --- | --- | --- | --- | --- | --- | --- | --- | --- | --- |
| COCCCNC(=O)[C@@]1(CCS(=O)(=O)c2ccccc2)N=C(c2ccc(OCCCO)cc2)O[C@H]1c1ccccc1N=[N+]=[N-] | 1.12 (inactive) | 0.517 | 29.4 (active) | 21 (active) | 1.28 (inactive) | 0.425 (inactive) | 1.62 | -5.07 (inactive) | -2.78 (inactive) | -2.11 | -0.196 | 2.02 | -0.43 | 0.0021 | -2.28 | 0.4 | -0.636 (inactive) | -0.938 | -1.2 | 1.36 (inactive) |
| CCOC(=O)C1=CC[C@@H](c2ccc(C(F)(F)F)cc2)N(S(=O)(=O)c2ccc(C)cc2)[C@H]1c1ccccc1 | -0.734 (inactive) | 0.373 | 1.62 (inactive) | 1.61 (inactive) | 0.84 (inactive) | 0.828 (inactive) | -0.356 | 0.803 (inactive) | -0.658 (inactive) | -0.601 | -0.664 | -1.01 | 0.0691 | -2.36 | -1.95 | -1.59 | 0.154 (inactive) | -1.11 | -3.18 | 0.138 (inactive) |
| [N-]=[N+]=Nc1ccccc1C[C@]1(C(=O)NCc2ccccc2)N=C(c2ccc(OCCCO)cc2)O[C@H]1c1ccccc1N=[N+]=[N-] | -0.107 (inactive) | -0.353 | 28.1 (active) | 28.7 (active) | 2.76 (inactive) | 5.76 (inactive) | 0.096 | -1.87 (inactive) | 0.483 (inactive) | -0.32 | -1.33 | 0.0309 | -1.2 | -2.94 | -3.55 | 1.58 | 0.00967 (inactive) | -1.18 | -2.49 | -1.6 (inactive) |
| O=C(O)C1N=C(c2ccc(OCCCO)cc2)N(c2ccccc2)O1 (stereo not given) | 0.0785 (inactive) | 0.0245 | 18.5 (active) | 2.35 (inactive) | 0.874 (inactive) | 0.497 (inactive) | -0.284 | -2.6 (inactive) | 0.0373 (inactive) | -0.638 | -0.906 | 0.135 | -0.0572 | 0.569 | -0.547 | -0.142 | 0.663 (inactive) | -1.22 | -0.228 | 0.417 (inactive) |
| COCC(=C=CC[C@H](O)c1cccc(OCCO)c1)C[C@H](O)c1cc(Cl)cc(Cl)c1O | 0.652 (inactive) | 0.0012 | 22.1 (active) | 5.78 (inactive) | 0.658 (inactive) | 1.21 (inactive) | 0.232 | -0.707 (inactive) | -0.429 (inactive) | -1.25 | 0.593 | -0.317 | 0.956 | -0.967 | -0.193 | 0.277 | 0.86 (inactive) | 0.262 | -0.931 | 0.627 (inactive) |
| C=CC[C@]12N=C(c3ccc(OCCCO)cc3)O[C@H]1c1ccccc1N(CCS(=O)(=O)c1ccccc1)C2=O | -0.913 (inactive) | 0.204 | 31.2 (active) | 28 (active) | 2.35 (inactive) | 7.99 (inactive) | 0.852 | -2.24 (inactive) | 0.939 (inactive) | -2.12 | 0.289 | 0.839 | 0.324 | -1.68 | -0.916 | 0.134 | 1.73 (inactive) | -1.01 | -1.25 | -1.02 (inactive) |
| COc1ccc([Si](C)(C)[C@@H]2[C@@H](CCn3cc([C@H](O)c4ccccc4)nn3)O[C@]3(C(=O)N(Cc4cccc(N5CCC5=O)c4)c4ccccc43)[C@H]2C)cc1 | -0.811 (inactive) | -0.144 | 10.4 (active) | 2.06 (inactive) | 0.538 (inactive) | 0.989 (inactive) | 0.135 | 0.702 (inactive) | 1.4 (inactive) | 2.32 | 0.208 | 0.745 | -0.924 | -0.6 | -0.984 | -0.262 | 1.15 (inactive) | -0.735 | -0.487 | 0.0773 (inactive) |
| CCOC(=O)C[C@H]1[C@H](OC(=O)c2ccc(-c3ccccc3)cc2)[C@@H](NC(=O)c2ccccc2)c2cc(OCCCO)ccc2N1C(=O)c1ccc2ccccc2n1 | -0.734 (inactive) | 0.119 | 2.19 (inactive) | -0.0981 (inactive) | -0.735 (inactive) | -0.11 (inactive) | -0.488 | 0.0548 (inactive) | 1.41 (inactive) | 1.81 | -0.208 | -0.0559 | 0.261 | -0.936 | -0.617 | 0.0102 | -0.811 (inactive) | 0.939 | -0.386 | -0.264 (inactive) |
| COc1ccc(C(=O)Nc2ccc(CN3C(=O)[C@]4(O[C@H](CC(=O)N5CCC[C@H]5CO)[C@@H]([Si](C)(C)c5ccc(OC)cc5)[C@@H]4C)c4ccccc43)cc2)cc1 | -0.951 (inactive) | 0.385 | 7.69 (inactive) | 1.45 (inactive) | -0.749 (inactive) | 0.598 (inactive) | 0.424 | 2.62 (inactive) | 1.45 (inactive) | 4.87 | -1.14 | 0.362 | -4.53 | -2.83 | -4.35 | -2.48 | -0.0307 (inactive) | -1.09 | -2.1 | -1.98 (inactive) |
